# FBW7 activator – human FBW7 E3 ligase activation, primary screen; Q969H0; AlphaScreen FBW7–phospho-cyclin E peptide binding, activator screen; normalized activity (activation), % at 26.1 µM; 650,000 tested, 0.13% active; AID 1259310; in the data active means normalized activity above about 1.9%;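 further: purified mutant Fbw7 with reduced substrate affinity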
# MITF inh – blocks human microphthalmia-associated transcription factor | 650,000 tested, 0.91% active | AlphaScreen MITF homodimerization, bead proximity signal | inhibition, % at 2.6 µM | O75030 | AID 1259374; in the data active means inhibition above about 50%;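 further: 0% = vehicle wells with protein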
# TEAD-YAP block – TEAD-YAP interaction inhibition. HEK-TIYL cells, TEAD-Gal4/YAP UAS-luciferase luminescence. inhibition, % at 9.12 µM. 640,000 tested, 1.4% active. AID 1259422; in the data active means inhibition above about 32%;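 further: 0% = median of test compound wells and 100% = reference inhibitor wells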
# GPR151 activ – activates the human receptor GPR151; Q8TDV0; 650,000 tested, 1% active; PathHunter beta-arrestin GPR151 cells, luminescence; activation, % at 11.2 µM; in the data active means activation above about 4.9%;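 further: 0% = median of compound wells and 100% = cells with positive control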
# GPR151 confirm – human GPR151 activation, confirmation screen | shares compounds with GPR151 activ | GPR151 PathHunter beta-arrestin cells, luminescence, 90 min; % of EA-reagent control over plate median | activation, % at 11.2 µM | 6,700 tested, under 10 active | AID 1508609;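 active means mean percent activation across replicates above the confirmation screen cutoff of 4.91%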
# GPR119 ag – activates human GPR119 in a GPR151 counter-screen. shares compounds with GPR151 activ. GPR119 PathHunter beta-arrestin cells, luminescence, 90 min; 0 = compound-well median, 100 = enzyme-acceptor control. AID 1508611. 6,700 tested, 0.3% active. activation, % at 11.2 µM;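 active means mean percent activation in the counterscreen above 29.09%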;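 further: counterscreen on off-target GPR119 to flag nonselective hits from the GPR151 activator screen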
# Target sequence (Q8TDV5 whole entry, looked up): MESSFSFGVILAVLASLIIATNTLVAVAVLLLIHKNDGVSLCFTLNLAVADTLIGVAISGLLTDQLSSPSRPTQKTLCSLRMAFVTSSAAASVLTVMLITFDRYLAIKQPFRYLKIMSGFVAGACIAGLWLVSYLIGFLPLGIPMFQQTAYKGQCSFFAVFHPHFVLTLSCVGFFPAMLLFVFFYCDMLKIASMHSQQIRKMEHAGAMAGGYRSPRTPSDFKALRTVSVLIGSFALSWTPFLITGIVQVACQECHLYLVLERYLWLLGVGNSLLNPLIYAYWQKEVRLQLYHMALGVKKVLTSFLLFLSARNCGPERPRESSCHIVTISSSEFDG
# Numbers without * were called inactive; / = no result given. Compounds with a hit are over-represented: about 3.4% of the library has one in this group of screens.
SMILES,FBW7 activator,MITF inh,TEAD-YAP block,GPR151 activ,GPR151 confirm,GPR119 ag
Cc1ccn2cc(-c3ccc(NC(=O)c4ccc(Br)cc4)cc3)nc2n1,0,-4,2,5.8*,-1,-14
O=[N+]([O-])c1c(N2CCCCC2)c([N+](=O)[O-])c2nsnc2c1N1CCCCC1,0,13,3,5.6*,-1,-10
COc1cc2ccccc2cc1C(=O)Nc1nc2c(s1)CCCC2,0,-9,-70,-1,/,/
COc1cccc(CN2CCN(C(=O)c3cccc(F)c3)CC2)c1,0,44,10,1,/,/
C/C(=N/NC(=O)c1sc(NS(=O)(=O)c2ccccc2)nc1C)c1ccc(F)cc1,0,4,-1,1,/,/
CCC(C)NC(=O)c1ccc2nc(NC(=O)c3cc([N+](=O)[O-])cc([N+](=O)[O-])c3)sc2c1 (stereo unspecified),0,1,9,1,/,/
CCN(CC(=O)NC)S(=O)(=O)c1ccc(Cl)cc1,1,6,4,7.6*,-2,-17
CCOC(=O)CCCCN(Cc1ccccc1F)S(=O)(=O)c1cc(Cl)ccc1Cl,0,2,2,0,/,/
CCc1ccccc1NC(=O)CN(Cc1ccccc1)S(=O)(=O)c1ccc(Br)cc1,1,1,1,6.6*,1,7
COc1ccc(-c2ncc(C(=O)NCCN(C(C)C)C(C)C)s2)cc1,0,14,4,7.8*,0,-6
O=C(N/C(=C/c1ccc(Cl)cc1)C(=O)N1CCOCC1)c1ccccc1,0,-2,3,2,/,/
CS(=O)(=O)N(CC(=O)NC1CC2CCC1C2)c1cc(Cl)c(Cl)cc1Cl (stereo unspecified),0,4,5,1,/,/
FC(F)(F)c1ccc(Cn2cnc3c(NCCOc4ccccc4)nc(Nc4ccc(-n5ccnc5)cc4)nc32)cc1,0,-4,3,3,/,/
Oc1ccccc1CNc1cc2c(cc1Br)OCCO2,0,10,-2,19*,0,-2
Cc1ccccc1OCC(=O)NN1CC(O)=C(c2nc(-c3ccc(F)cc3)cs2)C1=N,0,0,7,5.6*,1,0
COc1cccc(/C=N/NC(=O)/C(=C\c2cccs2)NC(=O)c2ccccc2)c1O,0,-66,15,6.2*,0,-12
COC(=O)c1cc2sc(C)cc2n1Cc1cc(=O)n2ccccc2n1,0,-3,-1,9.1*,0,2
OCC12CC3CC(C1)CC(CO)(C3)C2,0,15,7,-2,/,/
COc1ccc(NC(=O)CN2C(=O)CC(c3ccco3)Sc3ccccc32)cc1OC (stereo unspecified),0,1,12,-1,/,/
COc1cc([N+](=O)[O-])cc(CN2CCN(c3ccccc3F)CC2)c1O,0,2,0,-1,/,/
CC(C)Sc1nc2ccc([N+](=O)[O-])cc2s1,0,24,-15,0,/,/
O=C(CN1C(=O)COc2ccc(Cl)cc21)Nc1ccc([N+](=O)[O-])cc1,0,-3,14,7.6*,1,-2
COc1ccc(OC)c(NC(=O)CC2C(=O)NCCN2C(=O)C(F)(F)F)c1 (stereo unspecified),1,9,1,7.0*,0,1
Cc1sc2ncnc(NCCc3ccccc3)c2c1C,0,8,9,5.4*,1,19
COc1ccc([N+](=O)[O-])cc1NC(=O)C(C)N(c1ccc(C)cc1)S(C)(=O)=O (stereo unspecified),0,2,13,-1,/,/
SMILES,FBW7 activator,MITF inh,TEAD-YAP block,GPR151 activ,GPR151 confirm,GPR119 ag
COc1cccc(NC(=O)Cn2cc(C(=O)c3ccccc3)c(=O)c3cc(Cl)ccc32)c1,0,1,-2,0,/,/
Cc1c(C(=O)Nc2ccc(F)cc2F)sc2ncnc(N3CCCCC3C)c12 (stereo unspecified),0,-12,-7,0,/,/
CCN(CC)C(=O)CSc1nc2ccccc2n1S(=O)(=O)c1ccccc1,1,19,10,-2,/,/
COC(=O)C1CCN(c2ccc([N+](=O)[O-])cc2[N+](=O)[O-])CC1,1,12,-3,2,/,/
CCC(=O)NNc1nc2ccc(OC)cc2s1,1,-9,3,6.3*,1,6
O=C(O)/C=C/C(=O)N(Cc1ccccc1)Cc1ccccc1,0,-5,4,5.3*,1,8
Cc1oc2c(C)c(O)ccc2c(=O)c1Oc1ccccc1F,0,11,10,-2,/,/
Cc1cc(C(=O)Nc2sc3c(c2C#N)CCC(C)C3)cs1 (stereo unspecified),0,-1,-65,8.3*,0,-11
COc1cccc(C(=O)N=c2sc3cc(F)ccc3n2C)c1OC,0,-19,67*,6.6*,0,10
Nc1ccc2nc(/C=C/c3ccccc3)[nH]c2c1,0,10,15,-9,/,/
CCOC(=O)c1cnc2cc(C(F)(F)F)ccc2c1Nc1cc(OC)ccc1OC,0,0,6,4.9*,-1,9
COc1cc(NC(=S)N2CCN(c3ccccn3)CC2)c(OC)cc1Cl,0,7,6,1,/,/
CN1CC(=O)N2CCN(C(=O)c3cccc(F)c3F)C[C@@H]2C1=O,1,-2,-6,1,/,/
COc1cc(Nc2nc(NCc3cccc(C(F)(F)F)c3)c3ncn(CCN4CCCC4=O)c3n2)cc(OC)c1OC,0,5,2,5.3*,0,-10
COc1ccc(Cl)cc1NC(=O)N(C)Cc1c(C)nn(C)c1C,1,-15,-21,9.6*,1,-2
c1ccc(-n2cnc3c(NCc4cccnc4)nc(-c4ccc(N5CCOCC5)nc4)nc32)cc1,0,0,46*,5.7*,-1,-10
COc1cccc(CNC(=O)c2cc3ccc(-c4ccncc4)cc3n2C)c1,0,16,-7,7.8*,1,-1
Cc1ccc(OCCC(=O)OCC(=O)N(c2ccccc2)C(C)C)cc1,0,5,20,-1,/,/
CC(C)n1cnc2c(NCCO)nc(-c3ccc(C(N)=O)cc3)nc21,0,16,5,0,/,/
COc1ccccc1N/C(N)=N/c1nc(C(F)(F)F)cc(=O)[nH]1,0,-9,7,5.1*,-1,-8
CCOC(=O)CSCC(=O)N1N=C(c2cccs2)CC1c1cccc(OC)c1OC (stereo unspecified),0,3,5,6.6*,0,8
O=C(Cn1c(=O)c2cccn2c2ccccc21)N1CCc2ccccc21,0,-5,-7,0,/,/
COCCNCCOc1ccccc1OC,0,12,5,0,/,/
CCCC(=O)NC(=S)Nc1ccc(OC)c(Cl)c1,0,8,2,1,/,/
Cc1ccc2c(c1)CC(C)N2S(=O)(=O)c1nnc(NC(=O)c2ccccc2F)s1 (stereo unspecified),0,11,3,8.5*,-1,-10
